Bioassay records deposited in PubChem BioAssay by The Scripps Research Institute Molecular Screening Center.
DAX1 inh-1 – blocks DAX1 repression of SF-1 activated StAR promoter. AID 652010. 1.1% of 370,000 active. inhibition, % at 6.8 µM. HEK293T StAR-luciferase reporter, SF-1/DAX-1 repression relief;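 active = inhibition above the mean over all tested compounds plus 3 SD, cut at about 3.6% in these data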;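 also: higher inhibition means more luminescence from relief of DAX-1 repression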
DAX1 inh-2 – inhibitors of human orphan nuclear receptor DAX1 (NR0B1); P51843; HEK293 Gal4-DAX1 luciferase reporter, luminescence; inhibition, % at 6.75 µM; 0.99% of 340,000 active; AID 504766;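 active = inhibition above the mean over all tested compounds plus 3 SD, cut at about 4.2% in these data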;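 also: inhibition shows as a rise in luminescence from relieved DAX1 repression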
Target sequence (P51843 207-470 limits assumed): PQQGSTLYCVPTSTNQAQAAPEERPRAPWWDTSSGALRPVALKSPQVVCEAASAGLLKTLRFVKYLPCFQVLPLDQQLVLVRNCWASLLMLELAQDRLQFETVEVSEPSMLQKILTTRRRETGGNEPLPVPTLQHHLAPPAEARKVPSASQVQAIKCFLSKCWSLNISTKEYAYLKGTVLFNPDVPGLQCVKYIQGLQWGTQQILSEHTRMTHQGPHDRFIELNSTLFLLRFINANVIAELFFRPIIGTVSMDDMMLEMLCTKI
hcDAF12 agonist – activates DAF-12 receptor from parasite H. contortus | HEK293 hcDAF-12 lit1-tk-luc reporter, luminescence; 0% DMSO, 100% Δ7-dafachronic acid | activation, % at 6.8 µM | 1.4% of 370,000 active;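 active = activation above the mean of all tested compounds plus 3 SD, cut at about 5.5% in these data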
hgDAF-12 ag – hgDAF-12 agonism, primary luciferase screen. activation, % at 6.8 µM. 1.8% of 370,000 active. AID 687014. HEK293 GAL4-hgDAF12 UAS-luciferase reporter, agonist luminescence; normalized to butyrate control;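 active = activation above a cutoff set at the mean of all screened compounds plus 3 SD, cut at about 10% in these data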
ssDAF-12 act – activators of S. stercoralis DAF-12 nuclear receptor. HEK293 ssDAF-12/GRIP1 lit1-tk-luc reporter, luminescence; % of 3 µM dafachronic acid response. AID 652126. activation, % at 6.8 µM. 1% of 370,000 active;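 active = activation above the mean over all tested compounds plus 3 SD, cut at about 0.9% in these data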
hgDAF12 ag – confirmation of H. glycines DAF-12 agonists; activation, % at 6.8 µM; 80% of 3,300 active; AID 743050; HEK293 GAL4-hgDAF12 luciferase reporter, agonist mode; percent of butyrate response; shares compounds with hgDAF-12 ag;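 active = mean activation over triplicate wells above the hit cutoff derived from the earlier primary screen, cut at about 11% in these data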
LXR ag 2 – LXR-beta agonism as DAF-12 counter-screen. HEK293 Gal4-LXR luciferase reporter, 24 h. shares compounds with hgDAF-12 ag. 3,300 tested, under 10 active. activation, % at 6.8 µM;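 active = mean activation of the triplicate above a set limit carried over from the primary screen, none filed active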
Hits are given with their value; . = inactive; / = no result shown. Shown are actives, neighbours in structure and some others; about 4.1% of the full set was active somewhere.

SMILES | DAX1 inh-1 | DAX1 inh-2 | hcDAF12 agonist | hgDAF-12 ag | ssDAF-12 act | hgDAF12 ag | LXR ag 2
Cc1cccc(NC(=O)c2ccc3c(c2)OCCO3)c1 | . | . | . | 17 | . | 18 | .
CC(C)C(=O)N[C@H]1[C@H](O)CCC[C@@]12C(=O)N(Cc1ccccc1)c1ccccc12 | . | / | . | . | . | / | /
COc1ccc2cc(C(=O)NC3CCCCC3)c(=O)oc2c1 | . | . | . | . | . | / | /
CC(C)(C)NC(=O)CSc1nnc(-c2ccncc2)n1Cc1ccccc1 | . | . | . | 13.8 | . | . | .
CC1=C2NC(N)=[N+](Cc3ccccc3)CC2n2c(=O)n(-c3ccccc3)c(=O)n2C1 (stereo not drawn) | . | / | . | . | . | / | /
Cc1ccc(NC(=O)Nc2ccc(F)cc2)nc1 | . | . | . | . | . | / | /
COC(=O)[C@]12C[C@H](CC(=O)NCc3ccc(OC)c(OC)c3)C(=O)N(Cc3ccc(Cl)cc3Cl)C1=C[C@H](C(C)(C)C)O[C@@H]2C | . | / | . | . | . | / | /
COc1cccc(CNC(=O)Cn2c(-c3ccccc3)cc(C(C)=O)c2C)c1 | . | / | . | . | . | / | /
Cc1cc(S(=O)(=O)Nc2ccc(C(=O)NCC3(N(C)C)CCCCC3)cc2)ccc1F | . | . | . | . | . | / | /
c1ccc(-c2csc(NC3CCCCC3)n2)cc1 | . | . | . | 19.7 | . | 24.5 | .
CC(=O)c1cccc(NC(=O)c2ccc(-c3ccccc3[N+](=O)[O-])o2)c1 | . | . | . | 14 | . | 13 | .
Cc1cc(C(=O)Nc2ccc3c(c2)OCCO3)c(C)o1 | . | . | . | . | . | / | /
COc1cc2c(cc1N)-c1ccc(N)cc1C2=O | . | . | . | . | . | / | /
CC1=Nc2ccccc2N=C(NC(=O)c2ccccc2)C1c1ccc(Cl)cc1 (stereo not drawn) | . | . | . | 18 | . | . | .
Cc1occc1C(=O)Nc1ccc2c(c1)CCC2 | 3.9 | . | . | 15 | . | 15 | .
CCCn1c(=O)c(C(=O)Nc2cccc(C)c2)c(O)c2ccccc21 | . | . | . | . | . | / | /
COC(=O)c1cc2c(c3c4cc(OC)ccc4n(S(=O)(=O)c4ccc(F)cc4)c13)C(=O)N(Cc1ccccc1)C2 | . | / | . | . | . | / | /
CN1CCCCC(NC(=O)c2ccc(C#N)cc2)C1=O (stereo not drawn) | . | / | . | . | . | / | /
Cc1cc(=O)[nH]c(SCc2nc3ccccc3s2)n1 | . | . | . | . | . | / | /
COc1cccc(NC(=O)Nc2ccc(CC(=O)O)cc2)c1 | . | . | . | . | . | / | /
C=CCn1c(C)nnc1SCC(=O)Nc1nccs1 | . | . | . | . | . | / | /
Cc1cccc(Nc2nc3ccccc3s2)c1C | . | . | . | 21 | 1.3 | 20 | .
COc1ccc(CNc2nc3ccccc3n2C)c(O)c1 | 4.5 | . | . | 17 | . | 21 | .
CCc1ccc(-c2cn3nc(C)c(C)nc3n2)cc1 | . | . | . | . | . | / | /
Cc1ccc(-c2noc(Cn3nc(C(=O)O)c4ccccc4c3=O)n2)cc1 | . | . | . | . | . | / | /
SMILES | DAX1 inh-1 | DAX1 inh-2 | hcDAF12 agonist | hgDAF-12 ag | ssDAF-12 act | hgDAF12 ag | LXR ag 2
Cc1ccccc1OCc1nc2ccccc2[nH]1 | . | . | . | 19 | . | 17 | .
O=C(c1ccccc1)N1CCc2ccccc21 | . | . | . | . | . | / | /
COc1ccc(NC(=O)C(C)N=C2NS(=O)(=O)c3ccccc32)cc1S(N)(=O)=O (stereo not drawn) | . | . | . | 15.0 | . | . | .
COC(C(=O)N/N=C(\C)c1ccc(O)cc1)c1ccccc1 (stereo not drawn) | . | . | . | 14 | . | . | .
O=C(c1ccccc1)c1ccc2c(c1)OCCCO2 | . | 4.6 | 6.2 | 15 | . | 18 | .
COc1ccccc1NC(=O)Nc1cccc(C(=O)O)c1 | . | . | . | . | . | / | /
O=C(NC1CCCCC1)C(c1ccncc1)N(C(=O)c1csnn1)c1ccccc1F (stereo not drawn) | . | . | . | . | . | / | /
COc1cccc(N2CCN(C(=O)CN3C(=O)NC4(CCCC4)C3=O)CC2)c1 | . | . | . | . | . | / | /
Cc1ccc(O)c(C2=Nc3ccccc3N=C(c3cccc([N+](=O)[O-])c3)C2)c1 | . | . | . | . | . | / | /
O=C(Nc1ccc2c(c1)OCCO2)c1cccc(C(=O)Nc2ccc3c(c2)OCCO3)c1 | . | . | . | . | . | / | /
O=c1c2ccccc2nnn1CSc1ccccc1 | 3.6 | . | . | 16 | . | 14 | .
Oc1ccc(-c2csc(-c3cccnc3)n2)c(O)c1 | . | . | . | 25 | . | 20 | .
C/C(=N/NC(=O)c1cccs1)c1ccco1 | . | . | . | 18 | . | . | .
COc1ccc(N/C(C)=C/C(=O)c2ccccc2)cc1 | . | . | . | . | . | / | /
CCN=C1NN=C(c2ccc(C)cc2)CS1 | . | . | . | . | . | / | /
COc1ccc(C(=O)c2cc3cccc(OC)c3o2)cc1 | . | . | . | 19 | . | 14 | .
COc1cc(NC(=O)C2CCCN(S(=O)(=O)c3ccc(Cl)s3)C2)cc(OC)c1 (stereo not drawn) | . | / | . | . | . | / | /
O=C(Nc1cccnc1)c1cc2cc(Br)ccc2o1 | . | 6.6 | . | 14 | . | 14 | .
Cc1ccc(S(=O)(=O)/N=C(/NNC(=O)c2cccc(Cl)c2)c2ccccc2)cc1 | . | . | . | 14 | . | 21 | .
CC(C)(C)S(=O)(=O)N1C[C@@H]2C(=C(CCO)C[C@@H]3C(=O)N(c4ccccc4)C(=O)[C@@H]32)[C@H]1CCO | . | / | . | . | . | / | /
O=c1c(-c2ccc3c(c2)OCCO3)coc2cc(OC3OC(CO)C(O)C(O)C3O)ccc12 (stereo not drawn) | . | . | 5.8 | 16.8 | . | 14.1 | .
O=C1NC(=O)C(=Cc2ccc(Cl)cc2Cl)S1 | 4.4 | . | . | 18 | . | 14 | .
Cc1ccc(NC(=O)Nc2cnc3ccccc3c2)cc1 | 3.7 | . | . | 15 | . | 20 | .
COc1ccc(C2Nc3ccccc3C(=O)N2Cc2cccnc2)cc1COc1c(C)cccc1C (stereo not drawn) | / | / | . | . | . | / | /
COc1cc(/C=N/Nc2ccccn2)cc(OC)c1O | . | . | . | . | . | / | /
SMILES | DAX1 inh-1 | DAX1 inh-2 | hcDAF12 agonist | hgDAF-12 ag | ssDAF-12 act | hgDAF12 ag | LXR ag 2
O=C(CSc1ccc(F)cc1)Nc1ccc(Br)cc1 | . | . | . | 16 | . | 12 | .
CC(NC(=O)c1cc2c(=O)n(C)c3ccccc3c2n1C)c1ccc2c(c1)OCCO2 (stereo not drawn) | . | . | . | 17 | . | . | .
CN1CCN(c2ccc(NC(=O)COc3ccccc3)cc2Cl)CC1 | . | . | . | 15 | . | 14 | .
COc1ccc(/C=N/Nc2nccnc2Cl)c(OC)c1 | . | . | . | 21 | . | 13 | .
CC(C)=CC(=O)Nc1ccc(Cl)cc1 | . | . | . | 19 | 1.7 | 12 | .
Cc1ccc(C)c(NC(=O)c2ccc(CS(=O)(=O)Cc3ccccc3C)o2)c1 | . | / | . | . | . | / | /
c1ccc(-c2nc3ccccc3s2)nc1 | . | 4.3 | . | 13 | . | 18 | .
COC(=O)c1cc(NC(=O)NC2CCCCN(Cc3cccc(Cl)c3)C2=O)cc(C(=O)OC)c1 (stereo not drawn) | . | / | . | . | . | / | /
